Each structure is given as a SMILES string. Records with an inconclusive call do not appear. Activity calls are given as the source filed them. Calls come from the whole dose curve; as a rule, active = well fitted cell-killing curve with a large enough effect in the repeat runs; inconclusive = weak or mixed curves; inactive = no such curve, though single readings can be large or run the other way.
% is set by controls: 0 for no effect and ±100 for the full control effect.

The nature of the assay: qHTS assay to identify small molecule agonists of the peroxisome proliferator-activated receptor delta (PPARd) signaling pathway - cell viability counter screen (AID 743211). Note: nearly all actives have a fitted effect of over 55% in size. Particulars: PPARd-bla HEK293H viability, CellTiter-Glo luminescence, 17 h; series mostly up to 62.6 µM; activity change, negative = cytotoxicity: at the top concentration. The text has this: U.S. Tox21 Program National Center for Advancing Translational Sciences [NCATS] NIH Chemical Genomics Center [NCGC] U.S. Environmental Protection Agency [EPA] National Institutes of Environmental Health Sciences [NIEHS] National Toxicology Program [NTP] U.S. Food and Drug Administration [FDA] Tox21 Assay Overview: The peroxisome proliferator-activated receptors (PPARs) are lipid-activated transcription factors of the nuclear receptor superfamily with three distinct subtypes namely PPAR alpha, PPAR delta (PPARd) and PPAR gamma. All these subtypes heterodimerizes with Retinoid X receptor (RXR) and have different physiological functions. […] To identify the compounds that activate PPAR-delta signaling, GeneBLAzer PPAR delta UAS-bla HEK293H cell line (Invitrogen, Carlsbad, CA, USA) containing a beta-lactamase reporter gene under the control of an Upstream Activator Sequence (UAS) was used to screen the Tox21 compound library. The cytotoxicity of the Tox21 compound library against the PPARd-bla cell line was tested in parallel by measuring the cell viability using CellTiter-Glo assay (Promega, Madison, WI) in the same wells.
Tox21 Assay Protocol Summary: PPARd-bla cells were dispensed at 3000 cells/6uL/well in 1536-well black wall/clear bottom plates using a Multidrop Combi (Thermo Fisher Scientific, Waltham, MA) dispenser. After the assay plates were incubated at 37 C and 5% CO2 for 5 h, 23 nL of compounds dissolved in DMSO, positive controls or DMSO only was transferred to the assay plate by a Pintool station (Kalypsys, San Diego, CA). The assay plates were incubated at 37C for 17 h. After 1 uL of LiveBLAzerTM B/G FRET substrate was added using a Bioraptr Flying Reagent Dispenser (FRD) workstation (Beckman Coulter, Indianapolis, IN, USA), the plates were incubated at room temperature for 2 h, and fluorescence intensity was measured by an Envision plate reader (PerkinElmer, Shelton, CT). For cell viability readout that measures cytotoxicity, 3 ul/well of CellTiter-Glo reagent was added into the assay plates using a Bioraptr FRD. After 30 min incubation at room temperature, the luminescence intensity in the plates was measured using a ViewLux plate reader (PerkinElmer).
With `CCNC(=S)NCC`, the outcome was inactive.

As to `C=C(C)C(=O)OCC(C)C`, the result was inactive.

On to `CC(CCO)CC(C)(C)C` (stereo not given), for which the “activity change, negative = cytotoxicity” value is 2.91% [at 81.1 µM] (inactive).

For `O=C1c2ccccc2CCc2ccccc21`, the call was inactive.

For the compound `Cc1ccc(S(=O)(=O)N=C=O)cc1`, the call was inactive.

Consider `Nc1ccc(Cl)c(N)c1`, for which the call was inactive.

With `CC1(C)NC(=O)NC1=O`, the outcome was inactive.

As to `C=Cc1ccc(C)cc1`, the result was inactive.

On to `Cc1ccc(C(C)C)c(O)c1`, for which the “activity change, negative = cytotoxicity” value was 8.35% (inactive).

`CC(=O)CC(C)(C)O`: the outcome was inactive.

`Cc1ccc2ncccc2c1`: the compound was classed as inactive.

Take `CCCCCCCO`: the call was inactive.

Take `CC(C)CC(=O)CC(C)CC(C)C` (stereo not given): the call was inactive.

`C=CC[N+](C)(C)CC=C`: the compound was classed as inactive.

As for `CCOC(=O)n1ccn(C)c1=S`, the result was inactive.

`CN/C(=C\[N+](=O)[O-])NCCSCc1csc(CN(C)C)n1`: the outcome was inactive.

Consider `C=C(C)[C@H]1CC=C(C)C(=O)C1`, for which the result was inactive.

For the compound `COc1ccc(CCC(C)=O)cc1`, the call was inactive.

Consider `C[Si]1(C)O[Si](C)(C)O[Si](C)(C)O[Si](C)(C)O1`, for which the compound was classed as inactive.

Consider `CCNc1ccccc1`, for which the “activity change, negative = cytotoxicity” value is 0.93% [at 81.1 µM] (inactive).

On to `O=C(O)c1ccc(S(=O)(=O)N(Cl)Cl)cc1`, for which the result was inactive.

As to `OCc1cccc(Oc2ccccc2)c1`, the result was inactive.

With `CC1(C)OC[C@@H]2O[C@@]3(C(=O)O)OC(C)(C)O[C@H]3[C@@H]2O1`, the compound was classed as inactive.

Take `CCCCCC(=O)O`: the outcome was inactive.

Turning to `COc1ccc([N+](=O)[O-])cc1N`, the outcome was inactive.

As to `COc1ccc(OC)cc1`, the outcome was inactive.

For `Cc1ccc([N+](=O)[O-])cc1S(=O)(=O)O`, the compound was classed as inactive.

With `NCCCCCCN`, the result was inactive.

As to `COC(=O)CCCC(=O)OC`, the call was inactive.

For the compound `CC(=O)OCc1ccccc1`, the outcome was inactive.

In the case of `O=S(=O)(O)c1ccc(N=Nc2c(O)ccc3cc(S(=O)(=O)O)ccc23)cc1`, the outcome was inactive.

With `O=c1[nH]cnc2[nH]ncc12`, the compound was classed as inactive.

Turning to `CCO[Si](CCC#N)(OCC)OCC`, the call was inactive.

Regarding `CC(=O)OCc1ccco1`, the compound was called inactive.

With `O=C(OCC1CCC2OC2C1)C1CCC2OC2C1` (stereo not given), the compound was classed as inactive.

For the compound `CCCCCCCCCCN`, the call was inactive.

As for `C=CCc1ccc(OC)c(OC)c1`, the “activity change, negative = cytotoxicity” value was -1.01% [at 81.1 µM] (inactive).

For `CN(C)CCOC(=O)COc1ccc(Cl)cc1`, the compound was called inactive.

Turning to `CC1(C)CC(N)CC(C)(CN)C1` (stereo not given), the result was inactive.

For `CC(C)(Oc1ccc(CCNC(=O)c2ccc(Cl)cc2)cc1)C(=O)O`, the outcome was inactive.
